The panel holds about 83,000 compounds, 20% with a hit somewhere; the sample as a whole holds those more often.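 Single-dose data. Exposure time 48 hours. Values below 10 considered active.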 A number with no mark means an inactive call. Calls of active or inactive are those of the source.
Experiments:
Assay in all cases: NCI-60 one-dose screen, 48 h (100 = growth as untreated, 0 = no growth, -100 = all killed)
Details in all cases: 10 µM unless noted
NCI-H23 lung = test system: NCI-H23 lung
NCI-H226 lung = test system: NCI-H226 lung
HOP-62 NSCLC = test system: HOP-62 NSCLC
HOP-92 NSCLC = test system: HOP-92 NSCLC
NCI-H522 lung = test system: NCI-H522 lung
A549/ATCC NSCLC = test system: A549/ATCC NSCLC
786-0 renal = test system: 786-0 renal
COLO 205 colon = test system: COLO 205 colon
NCI-H460 lung = test system: NCI-H460 lung

| Compound | growth (NCI-H23 lung) | growth (NCI-H226 lung) | growth (HOP-62 NSCLC) | growth (HOP-92 NSCLC) | growth (NCI-H522 lung) | growth (A549/ATCC NSCLC) | growth (786-0 renal) | growth (COLO 205 colon) | growth (NCI-H460 lung) |
| --- | --- | --- | --- | --- | --- | --- | --- | --- | --- |
| Cc1ccc[n+](CCC(N)=O)c1 | 95.3% | 99.6% | 87.2% | 91.5% | 90.2% | 93.7% | 94.4% | 107% | – |
| O=c1[nH]c(=O)c2cc(Cl)cc(Cl)c2[nH]1 | 101% | 96.8% | 113% | 104% | 99.7% | 108% | 101% | 117% | 112% |
| CCOC(=O)c1ccc(NC(=O)Nc2nccs2)cc1 | 19.4% | 19.9% | 20.6% | -7.86% (active) | -43.5% (active) | 10.6% | -7.93% (active) | -82.9% (active) | -44.2% (active) |
| CCOC(=O)c1cc(Cl)c(O)c(Cl)c1 | 103% | 103% | 106% | 109% | 103% | 100% | 107% | 99.6% | 108% |
| c1cc(CNCCNCc2ccncc2)ccn1 | 112% | 103% | 103% | 97.5% | 108% | 97.7% | 104% | 113% | 116% |
| C=C1C(=O)C2CCC1C2 (centres undefined) | 107% | 99.8% | 102% | 102% | 91.8% | 98.4% | 92.8% | 112% | 113% |
| O=C1NC(=O)C(c2ccccc2)O1 (centres undefined) | 102% | 105% | 104% | 104% | 90.2% | 100% | 90.3% | 108% | 109% |
| CCNCC(C)(C)O | 99.1% | 105% | 100% | 84.4% | 109% | 96.1% | 103% | 113% | 113% |
| CC1CC2C3CCC4=CC(=O)CCC4(C)C3CCC2(C)C1(O)C(=O)CO (centres undefined) | 115% | 103% | 106% | – | 92.2% | 88.6% | 112% | 117% | 117% |
| CC(=O)Nc1ccc(O)c(C)c1 | 99.8% | 95% | 98% | 100% | 93.5% | 88.1% | 105% | 109% | 104% |
| CN1C(=O)NC(c2ccc(Cl)cc2)(c2ccc(Cl)cc2)C1=O | 98.2% | 94.1% | 125% | 58.4% | 108% | 115% | 106% | 122% | 111% |
| Cn1c(=O)[nH]c2ccccc2c1=O | 104% | 109% | 99.6% | 143% | 96.6% | 100% | 97.5% | 114% | 111% |
| CSCC[C@@H]1C(=O)N(C)[C@H](C(C)(C)C)N1C(=O)c1ccccc1 | 101% | 102% | 103% | 108% | 107% | 101% | 106% | 113% | 112% |
| COC1CC(OC(=O)c2ccc([N+](=O)[O-])cc2)C(COC(=O)c2ccc([N+](=O)[O-])cc2)O1 (centres undefined) | 105% | 88.9% | 118% | 82.8% | 118% | 103% | 105% | 112% | 105% |
| C1Cc2onc(-c3noc4c3CCC4)c2C1 | 105% | 120% | 103% | – | 96.5% | 104% | 106% | 115% | 137% |
| C=CCN1CCCC1=O | 106% | 102% | 106% | 99.6% | 101% | 112% | 105% | 95.4% | 105% |
| Cc1ccc(S(=O)(=O)CCCl)cc1 | 102% | 108% | 112% | 76.1% | 113% | 89.5% | 108% | 120% | 105% |
| CCCCCCCCCc1ccc(OC(C)=O)cc1 | 105% | 99.7% | 113% | 98.2% | 99.4% | 98.9% | 101% | 113% | 103% |
| OCc1cccnc1 | 100% | 103% | 99.8% | 98.4% | 108% | 92.2% | 107% | 107% | 103% |
| COc1cc2c(c(OC)c1OC)-c1ccc(SC)c(=O)cc1[C@@H](NC1OC(CO)C(O)C(O)C1O)CC2 (some centres undefined) | 29.9% | 43.4% | 25.9% | 77.9% | -16.8% (active) | 10.4% | 19.8% | -61.5% (active) | 3.13% (active) |
| CC(=O)N(C(C)=O)c1ccc(C)cc1 | 98.1% | 96.2% | 105% | 99.5% | 113% | 104% | 92.7% | 119% | 107% |
| C=CCNC(=S)N/C=C(/C(=O)c1ccccc1)c1ccccc1 | 97.4% | 104% | 96.7% | 95.7% | 109% | 103% | 111% | 95.3% | 104% |
| Cc1cccnc1NC1OC(=O)c2ccccc21 (centres undefined) | 100% | 98.6% | 99.7% | 119% | 88.6% | 96.2% | 99.6% | 101% | 105% |
| Cc1c(-c2ccc(C3CCCCC3)cc2)nc2ccc(F)cc2c1C(=O)O | 53.5% | 64.1% | 61.7% | 83.3% | 38.5% | 21.3% | 38% | 44.2% | 7.22% (active) |
| CC(=O)OC/C(C)=C\CC(C)COC(C)=O (centres undefined) | 112% | 103% | 96.9% | 69.8% | 110% | 106% | 96.7% | 104% | 102% |
| CCCCNc1ccc(-c2ccc(NCCCC)cc2)cc1 | 65.5% | 73.4% | 91.2% | 97.7% | 46.2% | 61.6% | 58.9% | 111% | 65.8% |
| Cc1ccc(C2CCCCC2)cc1Br | 105% | 97.7% | 91.3% | 95% | 91.3% | 89.4% | 96.4% | 101% | 108% |
| COC(c1ccc2c(c1)OCO2)C(C)Br (centres undefined) | 95.2% | 93.1% | 82.8% | 74.9% | 84.6% | 94% | 112% | 94.5% | 104% |
